This passage reports growth results from PubChem BioAssay (NCI).

This is part of a sample that, as a whole, favours compounds with a hit. Of some 83,000 tested, about 20% had one in any assay.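 A percent growth of 40 corresponds to 60% growth inhibition; 0 means no net growth; -100 means all cells died. Active threshold: below 10.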 Values without a mark were called inactive. Active and inactive are the calls of the source.

Holding throughout (test): NCI-60 one-dose screen, 48 h (100 = growth as untreated, 0 = no growth, -100 = all killed)
Common to all, as to conditions: 10 µM unless noted

In test [1] the test system is SK-MEL-2 melanoma.
Test [2] concerns EKVX NSCLC.
For test [3], the system named is SN12C renal.
In test [4] the test system is UO-31 renal.
In test [5] the test system is TK-10 renal.
Test [6] deals with ACHN renal.
Test [7] has as its system CAKI-1 renal.
Test [8] has as its system A498 renal.
In test [9] the test system is CCRF-CEM leukemia.
Test [10] has as its system MOLT-4 leukemia.
In test [11] the test system is SR leukemia.
Test [12] relates to RPMI-8226 leukemia.
In test [13] the test system is OVCAR-8 ovarian.
Test [14] deals with OVCAR-5 ovarian.
Test [15] has as its system SK-OV-3 ovarian.
In test [16] the test system is IGROV1 ovarian.
The test system of test [17] is HS 578T breast.
In test [18] the test system is NCI/ADR-RES ovarian.
The test system of test [19] is OVCAR-3 ovarian.

Take `C=C(C)[C@@H]1CC[C@]2(COC(=O)c3ccccc3C(=O)O)CC[C@]3(C)[C@H](CC[C@@H]4[C@@]5(C)CC[C@H](OC(=O)c6ccccc6C(=O)O)C(C)(C)[C@@H]5CC[C@]43C)[C@@H]12`: the growth is 23.8% [100 µM] in test [1]; 39.5% [100 µM] in test [2]; 27.8% [100 µM] in test [3]; 27.7% [100 µM] in test [4]; 21.8% [100 µM] in [5]; -55.6% [100 µM] (active) in [6]. Also, the growth was 10.7% [100 µM] in test [7]; -0.192% [100 µM] (active) in [8]; 46.4% [100 µM] in [9]; 39.9% [100 µM] in test [10]; 63.8% [100 µM] in [11]; 28.4% [100 µM] in [12]. The growth in test [13] is 46.7% [100 µM]; in test [14] it was 105% [100 µM]; in [15], 47.9% [100 µM]; in [16] it was 31% [100 µM]; in test [17], -3.77% [100 µM] (active); in test [18] it was 23.1% [100 µM].
On to `Cc1cnc(N)nc1OCC(C)(C)CNC(=O)c1cccc(-c2ccc(S(=O)(=O)Nc3ccc4c(c3)N(C(=O)C3CC3)CCC4)cc2)c1`, for which the growth in test [1] was 67.7%; in test [2] it was 62.9%; in test [3], 68.5%; in test [4], 62%; in test [5], 76.6%; in test [6] it was 70.2%. For the same compound, the growth in test [7] was 52.1%; in test [8] it was 37.3%; in test [9], 61.7%; in [10], 29.1%; in test [11] it was 79.9%; in test [12], 44.6%. Further, the growth is 62.3% in test [13]; 79.4% in test [14]; 68.2% in test [15]; 63.4% in [16]; 68.2% in test [19]; 64.4% in [17]. Besides, the growth in [18] was 105%.
In the case of `C#C[C@]1(O)CC[C@H]2[C@@H]3CC=C4c5nc(Nc6ccccc6[N+](=O)[O-])sc5CC[C@]4(C)[C@H]3CC[C@@]21C`, the growth in test [1] was 56.7%; in test [2], 67.4%; in test [3], 79.5%; in test [4] it was 63.1%; in [5], 72.4%; in [6], 70.7%. Also, the growth is 38.9% in test [7]; 11.7% in [8]; 61.9% in test [9]; 43.7% in [10]; 30.2% in [11]; 1.11% (active) in [12]. The growth in test [13] is 85.7%; in test [14], 70.4%; in test [16], 67.2%; in test [19], 65.8%; in [18], 75.8%.
`COc1ccc(C2=C(c3cn(C)c4ccccc34)C(=O)OC2)cc1OC`: the growth is 33.6% in [1]; 53% in test [2]; 36.9% in test [3]; 25% in test [4]; 61.4% in [5]; 34% in [6]. The growth was 25.6% in test [7]; -10.9% (active) in test [8]; 31.2% in test [9]; 32.4% in test [10]; 29.1% in test [11]; 40% in [12]. For the same compound, the growth in test [13] was 47.8%; in [14], 64.9%; in test [16], 43.4%; in test [19], -8.6% (active); in test [17] it was 22.5%; in test [18], 22.7%.
Turning to `O=C(CCN1CCCCC1)c1ccc2ccccc2c1`, the growth in test [1] was 102%; in test [2] it was 112%; in [3], 96.7%; in test [4], 77.1%; in test [5] it was 94.5%; in [6] it was 116%. Moreover, the growth is 98.1% in test [7]; 93.5% in [8]; 92.3% in [9]; 108% in test [10]; 103% in test [11]; 77.5% in test [12]. For the same compound, the growth is 99.9% in [13]; 117% in [14]; 105% in [15]; 104% in [16]; 98.6% in test [19]; 104% in test [17]. In addition, in test [18], the growth was 109%.
As to `CCNC(=O)N1CCc2c(Cl)c3c(c(OC)c2[C@@H]1[C@H]1OCc2c1ccc(OC)c2OC)OCCO3`, the growth in test [1] was 22.8%; in [2] it was 48.7%; in test [3], 38.1%; in [4], 34.2%; in [5], 47.7%; in test [6], 31.5%. In addition, the growth in test [7] was 24.3%; in test [8] it was -20.6% (active); in test [9], 12.3%; in test [10], 30.8%; in test [11] it was 18.3%; in test [12] it was 17.3%. The growth in test [13] was 30.7%; in [14], 38.1%; in test [16] it was 29.1%; in test [19], -5.71% (active); in test [17] it was 14.5%; in [18] it was 1.11% (active).
